# The list shows a part of the results. Inconclusive results are not listed. The source made the active and inactive calls. Calls come from the whole dose curve; as a rule, active = well fitted inhibition curve with a large enough effect; inconclusive = small, poorly fitted or top-dose-only effect; inactive = flat fitted curve, though single readings scatter.
# Assay: qHTS Assay for Inhibitors of Fructose-1,6-bisphosphate Aldolase from Giardia Lamblia: Coupling assay counterscreen confirmation (AID 2795); note: nearly all actives have a fitted effect of over 55% in size
# Details: GAPDH coupling enzyme counterscreen, biochemical; series mostly up to 57.5 µM; activity change, negative = inhibition: at the top concentration
# Source text: NIH Chemical Genomics Center [NCGC]
# NIH Molecular Libraries Probe Production centers Network [MLPCN]
# Assay Provider: Osnat Herzberg, University of Maryland
# The objective of this project is to obtain compounds that inhibit Giardia lamblia growth. G. lamblia is a human pathogen which afflicts impoverished nations; it is the most common cause of outbreaks of diarrhea in the United States. During the course of our study of potential drug targets in Giardia, we have identified the Class II (Zn2+ functions in electrophilic catalysis) fructose-1,6-bisphosphate aldolase (FBPA) as an excellent candidate for drug targeting. FBPA is a key glycolytic pathway enzyme, essential for G. lamblia survival. The human FBPA belongs to the Class I aldolases, which have a different substrate binding site structure and a radically different catalytic mechanism (employing a lysine-Schiff base intermediate). Therefore, affinity-based or mechanism-based inhibitors of the Giardia FBPA are expected not to interfere with the catalytic function of the human FBPA.
# A glyceraldehyde-3-phosphate dehydrogenase/triose phosphate isomerase/NAD/arsenate coupled assay was adapted to the 1536-well HTP format for use in the primary screen. This was done by coupling it to a diaphorase/resazurin/resorufin reaction that can be monitored by fluorescence (excitation, 544 nm; emission, 590 nm). Compounds identified in this screen will be further evaluated by coupling the glycerol-3-phosphate/triose phosphate isomerase/NADH assay to a phenazine methosulfate/tetranitroblue tetrazolium color reaction. False positives due to the dehydrogenases and diaphorase inhibition will be eliminated, and selectivity assay will triage inhibitors of mammalian triose phosphate isomerase and the Class I FBPA. G. lamblia FBPA inhibitors identified by the in vitro analyses will be examined for growth inhibition of Giardia trophozoites, and for cytotoxicity in human cells.
# This assay specifically addresses whether activity observed in the primary screen (AID 2451) is related to inhibition of the coupling assay used, as opposed to inhibition of aldolase. Actives in this assay are considered inconclusive for activity against aldolase. Hits from the primary screen was run in this assay to confirm their inactivity against the coupling assay.
# Step,Parameter,Value,Description
# 1,Coupling enzyme reagent,2 uL,glyceraldehyde-3-phosphate
# 2,Compound,23 nL,3.68 nM-57.5 uM final concentration
# 3,Time,10 min,RT Incubation
# 4,Substrate/detection Reagent,2 uL,Substrate + enzyme coupling system + AmpLite Red kit
# 5,Time,20 min,RT Incubation
# 6,Detector,525 nm/598 nm (Fluorescence),ViewLux Fluorescence Read (Read 1)
# 1,Medium-binding black solid-bottom Kalypsys plates. FRD or Kalypsys dispenser.
# 2,Compound Library (10 mM ,1:5 dilution). Pin-transferred for a [final] range of 3.68 nM-57.5 uM.
# 4,FRD or Kalypsys dispenser, 2 uL of reaction mixture. Bottle kept at 4C and covered in foil to protect from light.
# 6,ViewLux Protocol 1194; Excitation filter wheel A (525/20 Pol; BODIPY TMR FP), Emission filter wheel B (598/25 S; BODIPY TMR FP S).
# Keywords: Fructose-bisphosphate aldolase, FBPA , Giardia lamblia , Giardia, HTS, Inhibitors
# % is set by controls: 0 for no effect and ±100 for the full control effect.
row,Compound,"activity change, negative = inhibition"
1,Cc1cc(C)c2c(=O)[nH]c(SCC(=O)Nc3ccc(Br)cc3)nc2n1,13% (inactive)
2,O=C(CSc1cccc[n+]1[O-])c1ccc(-c2ccccc2)cc1,7.53% (inactive)
3,COc1ccc(C(=O)NC(=S)N2CCCCC2c2cccnc2)cc1OC (stereo not given),9.92% (inactive)
4,Cc1cccc(C)c1OCCN1CCOCC1,-24.1% (inactive)
5,COc1ccc(Cl)cc1C(=O)NNC(=O)c1nc2nc(C)cc(C)n2n1,14.1% (inactive)
6,Cn1c(=O)[nH]c(=O)c2c1[nH]c(=S)n2Cc1ccccc1,-18.7% (inactive)
7,CNC(=S)N/N=C/c1ccc(N2CCOCC2)s1,-21.6% (inactive)
8,Cc1cnc(NC(=O)c2ccccn2)s1,-0.283% (inactive)
9,COc1ccc(OC)c(Nc2nc(-c3ccc(O)c(O)c3)cs2)c1,-19.6% (inactive)
10,COC(=O)CC1=NN(c2nc(C)cc(C)n2)C(=O)C1,-14.1% (inactive)
11,COCCN(C(=S)Nc1ccccc1OC)C1CCN(C(C)C)CC1,2.95% (inactive)
12,O=C(CN1CCN(Cc2ccccc2)CC1)Nc1ccc(F)c(F)c1,6.58% (inactive)
13,C/C(=N\NC(N)=S)c1cccnc1,9.02% (inactive)
14,CCN1CCc2c(C#N)c(NCc3ccccc3)nc(NCCO)c2C1,-5.96% (inactive)
15,Cc1ccc(C(=O)Nc2nnc(C3=COCCO3)o2)cc1C,-8.14% (inactive)
16,CSc1n[nH]c(=S)n1N,2.87% (inactive)
17,O=C(CN1C(=O)COc2ccccc21)Nc1ccc(F)cc1,-24.3% (inactive)
18,Cn1nnc(NC(=S)NC(=O)c2ccccc2)n1,-0.91% (inactive)
19,O=[N+]([O-])c1cc([N+](=O)[O-])c2cccnc2c1O,-20.4% (inactive)
20,Cc1nc2ccc(NC(=S)N3CCC(C)CC3)cc2nc1C,-26.3% (inactive)

row,Compound,"activity change, negative = inhibition"
1,CCS(=O)(=O)c1cc([N+](=O)[O-])c(Sc2ccccc2N)s1,5.69% (inactive)
2,CCN(CC(=O)NC(=O)NCc1ccccc1)Cc1nc2ccccc2c(=O)[nH]1,3.55% (inactive)
3,O=C(O)Cn1c(Cc2ccccc2)nc2ccccc21,3.77% (inactive)
4,Cc1nnc(SCC2=C(C(=O)O)N3C(=O)C(NC(=O)Cn4nc(C)c(Cl)c4C)C3SC2)s1 (stereo not given),-0.591% (inactive)
5,CC1CCCN(S(=O)(=O)c2ccc(C(=O)Nc3nnc(-c4ccncc4)o3)cc2)C1 (stereo not given),-9.85% (inactive)
6,Oc1[nH]c2ccc(Br)cc2c1N=Nc1nn[nH]n1,7.05% (inactive)
7,C=CCc1cc(C)ccc1OCCCn1ccnc1,-10.1% (inactive)
8,CN1CCN(CCCCOc2ccccc2-c2ccccc2)CC1,-10.8% (inactive)
9,C=CCNC(=S)/N=c1/ccccn1Cc1ccccc1,4.2% (inactive)
10,O=C(Nc1ccccc1Cl)O/N=C(/c1ccccc1)c1ccccn1,-0.579% (inactive)
11,O=C1CCCN1CCCNC(=S)Nc1ccc(F)c(Cl)c1,4.58% (inactive)
12,O=C(NC(=S)Nc1ncccn1)c1ccccc1Br,-4.28% (inactive)
13,Cc1ccc(OCCCCc2c(C)n[nH]c2C)cc1,-1.86% (inactive)
14,CN(C)CCOc1ccc(Cl)cc1C(C)(C)C,-9.12% (inactive)
15,O=c1nc(N/N=C/c2ccco2)cn[nH]1,5.45% (inactive)
16,CCc1ccc2c(c1)C1(NN=C(c3ccccc3)S1)C(=O)N2 (stereo not given),5.94% (inactive)
17,Cc1nc(N2CCOCC2)sc1C(=O)NN,-22.9% (inactive)
18,Cc1cc(C)n(-c2ccc(Cl)c(C(=O)O)n2)n1,-17.5% (inactive)
19,Cc1cc(C)nc(N/N=C/c2ccc([N+](=O)[O-])o2)n1,-22.2% (inactive)
20,CN1CCCc2cc(C#N)c(=O)[nH]c21,-17% (inactive)

# — PubChem BioAssay (NCATS)
